{
  "source": "PubChem BioAssay",
  "data": [
    {"tested_on": "XIP peptide (Xip251-270)", "assay": "small-molecule binders of XIP peptide, primary screen, biochemical, small-molecule microarray, fluorescence 635/667 nm, 0.5 µg/mL protein (AID 1183)", "conditions": "small-molecule microarray binding, fluorescence 635 nm; higher = more signal", "values": [
      {"smiles": "COCCOC(=O)N1C(=O)[C@@]2(c3cc(C#CCC(C(=O)OC)C(=O)OC)ccc31)[C@H](C(N)=O)[C@H]1C(=O)O[C@H](c3ccccc3)[C@H](c3ccccc3)N1[C@@H]2c1ccccc1OCCO", "composite z-score": 0.575},
      {"smiles": "C=C(COC)/C(=C/C[C@@H](OC(C)=O)c1cccc(OCCO)c1)c1cnc2ccccc2c1", "composite z-score": 0.21},
      {"smiles": "CC(C)[Si](C#Cc1ccccc1)(O[C@H](c1ccccc1)c1cn(Cc2ccccc2)nn1)C(C)C", "composite z-score": 0.877},
      {"smiles": "C[C@]1(C(=O)O)c2ccccc2C(=O)N(Cc2cc(C(F)(F)F)cc(C(F)(F)F)c2)[C@H]1c1ccc(CO)cc1", "composite z-score": 0.816},
      {"smiles": "[N-]=[N+]=NCc1ccccc1[C@H]1OC(c2ccc(OCCCO)cc2)=N[C@@]1(CCS(=O)(=O)c1ccccc1)C(=O)NCCN1CCOCC1", "composite z-score": 0.816},
      {"smiles": "C=CC[C@@]1(C(=O)NCCCOC)N=C(c2ccc(OCCCO)cc2)O[C@@H]1c1ccccc1CN=[N+]=[N-]", "composite z-score": 0.44},
      {"smiles": "CC(=O)NCCCC[C@@H]1NC(=O)[C@H]2C[C@@H](C(=O)O)[C@@H](c3cccc(OCCO)c3)N2C1=O", "composite z-score": 0.806},
      {"smiles": "C=CCNC(=O)[C@H]1[C@@H]2C(=O)O[C@@H](c3ccccc3)[C@@H](c3ccccc3)N2[C@@H](c2ccc(O)cc2)[C@]12C(=O)Nc1ccccc12", "composite z-score": 0.821},
      {"smiles": "Cc1ccc(S[C@]2(C(=O)NC(C)C)CC(=O)N(Cc3ccccc3)[C@@H]2c2ccc(CO)cc2I)cc1", "composite z-score": -0.304},
      {"smiles": "COC(=O)c1ccc(OC)c(/C=C\\CC(OC(=O)c2ccncc2)c2ccccc2)c1", "note": "(stereo not given)", "composite z-score": 0.146},
      {"smiles": "COc1ccc([Si](C)(C)[C@H]2[C@H](CC(=O)N(CCO)Cc3ccccc3)O[C@@]3(C(=O)N(Cc4ccc(N5C(=O)c6cccc7cccc5c67)cc4)c4ccccc43)[C@@H]2C)cc1", "composite z-score": 0.587},
      {"smiles": "C=C(C)C1CN([C@H](CO)c2ccccc2)C(=O)/C1=C\\c1ccccc1", "note": "(stereo not given in full)", "composite z-score": 0.36},
      {"smiles": "C[N+](C)(C)CCCC[C@@H]1NC(=O)[C@H]2C[C@@H](C(=O)NCCCCCN)[C@@H](c3ccc(O)cc3)N2C1=O", "composite z-score": 0.69},
      {"smiles": "CC(=O)NCCCC[C@@H]1NC(=O)[C@H]2C[C@@H](C(=O)NCCCCCN)[C@@H](c3ccc(O)cc3)N2C1=O", "composite z-score": 0.562},
      {"smiles": "O=C1c2ccccc2[C@](Cc2ccccc2I)(C(=O)NCCN2CCOCC2)[C@H](c2ccc(CO)cc2)N1Cc1ccccc1C(F)(F)F", "composite z-score": 0.627},
      {"smiles": "CCOC(=O)C[C@H]1[C@H](OC(=O)c2ccc(-c3ccccc3)cc2)[C@@H](NC(=O)c2ccc(-c3ccccc3)cc2)c2cc(OCCCO)ccc2N1C(=O)c1ccccc1", "composite z-score": 0.426},
      {"smiles": "COC(=O)C1=CC(CCCO)=CC(c2ccc(CN3CCCC3)cc2)N(C)C=C1C(=O)OC", "note": "(stereo not given)", "composite z-score": 0.873},
      {"smiles": "CCCC1(C(=O)OC)C=C2C(=C(C(C)C)C(=O)C2C)CN1", "note": "(stereo not given)", "composite z-score": -0.619},
      {"smiles": "C=CCOC(=O)[C@H]1[C@@H]2C(=O)O[C@@H](c3ccccc3)[C@@H](c3ccccc3)N2[C@@H](c2ccc(OCCOC(=O)[C@H]3C[C@H]4C(=O)NCC(=O)N4[C@H]3c3cccc(OCCO)c3)cc2)[C@]12C(=O)Nc1ccc(I)cc12", "composite z-score": 0.649},
      {"smiles": "C=CCNC(=O)[C@H]1[C@@H]2C(=O)O[C@@H](c3ccccc3)[C@@H](c3ccccc3)N2[C@@H](c2ccc(O)cc2)[C@]12C(=O)N(C(=O)OCCOC)c1ccc(C#Cc3ccc(OC)cc3)cc12", "composite z-score": 0.625},
      {"smiles": "CS(=O)(=O)CCOC(=O)C1=CC(CCCO)=CC(C2CC2)N(Cc2sc3ccccc3c2Cl)C=C1C(=O)OCCS(C)(=O)=O", "note": "(stereo not given)", "composite z-score": 0.257},
      {"smiles": "CC(C)(C)OC(=O)CC[C@@]1(C(=O)N2CCOCC2)N=C(c2ccc(OCCCO)cc2)O[C@@H]1c1ccccc1CN=[N+]=[N-]", "composite z-score": 0.838},
      {"smiles": "CN1C(=O)C2C=CC(C(O)c3ccc(I)cc3)N(N(c3ccccc3)c3ccccc3)C2C1=O", "note": "(stereo not given)", "composite z-score": 0.348},
      {"smiles": "CC(C)(C)OC(=O)N1[C@@H](C=C(Br)Br)COC1(C)C", "composite z-score": -0.0146},
      {"smiles": "CCCN1C(=O)[C@@]2(c3ccc([N+](=O)[O-])cc3)CC(=O)N(C3CCCCC3)[C@@H]2c2ccc(CO)cc21", "composite z-score": 0.107},
      {"smiles": "C=CCNC(=O)[C@H]1[C@@H]2C(=O)O[C@@H](c3ccccc3)[C@@H](c3ccccc3)N2[C@@H](c2ccc(OCCO)cc2)[C@]12C(=O)N(C(=O)OCCOC)c1ccc(C#CCC(C(=O)OC)C(=O)OC)cc12", "composite z-score": 0.734},
      {"smiles": "CN1C(=O)C2C=CC(C(O)COCc3ccccc3)N(Nc3ccc([N+](=O)[O-])cc3[N+](=O)[O-])C2C1=O", "note": "(stereo not given)", "composite z-score": 0.544},
      {"smiles": "COC(=O)C1=CC(c2ccc(CO)cc2)=CC(C2CC2)N(Cc2cc3c(cc2Br)OCO3)C=C1C(=O)OC", "note": "(stereo not given)", "composite z-score": 0.859},
      {"smiles": "C=CC[C@H](O)c1ccc(O)c(F)c1", "composite z-score": 0.0085},
      {"smiles": "COc1ccc(C(O)C2C=CC3C(=O)N(c4ccccc4)C(=O)C3N2Nc2ccccc2F)c2ccccc12", "note": "(stereo not given)", "composite z-score": 0.795},
      {"smiles": "C=C(COC)C(=O)CC[C@@H](OC(=O)c1ccccc1-c1ccccc1C(=O)O)c1ccccc1OCCO", "composite z-score": 0.17},
      {"smiles": "COC(=O)C(CC#Cc1ccc2c(c1)[C@]1(C(=O)N2)[C@H](C(=O)N2CCCCCCC2)[C@H]2C(=O)O[C@H](c3ccccc3)[C@H](c3ccccc3)N2[C@@H]1c1ccc(OCCO)cc1)C(=O)OC", "composite z-score": 0.956},
      {"smiles": "C[C@H]1C2[C@H](Cc3ccccc3)NC(=O)[C@]23C(=O)N[C@@H](Cc2ccccc2)C(=O)N2CCC[C@H]2C(=O)NC/C=C/CC/C=C/C3[C@@H]2O[C@]12C", "note": "(stereo not given in full)", "composite z-score": 0.457},
      {"smiles": "CCCC[C@@H](O)C1=C(C)Cn2c(=O)n(-c3ccccc3)c(=O)n2[C@H]1CO", "composite z-score": 0.0389},
      {"smiles": "CC(C)c1ccc(NN2C(C(O)C3CCCCC3)C=CC3C(=O)N(c4ccccc4)C(=O)C32)cc1", "note": "(stereo not given)", "composite z-score": 0.788}
    ]}
  ]
}
